Data as given in PubChem BioAssay (NCI).
About 79,000 compounds went through this panel and 15% of them were active in at least one assay; those are over-represented in the sample as a whole. Activity calls are given as the source filed them. Cut-off read from the data, not from the text of the source: active = growth inhibition above about 70%; inactive = the rest.

Tests used:
[1] = NCI Yeast Anticancer Drug Screen. Data for the rad50 strain (AID 155);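 note: 0% = growth of vehicle-only cultures of the same strain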; details: S. cerevisiae rad50 strain growth inhibition; at 50.0 µM; stronger effect = higher value
Summary of the method: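 Compounds were tested on a yeast strain with an engineered DNA damage repair alteration; the reported value is growth inhibition normalised to vehicle treatment.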

[2] = NCI Yeast Anticancer Drug Screen. Data for the mec2-1 strain (AID 157); details: S. cerevisiae mec2-1 strain, at 50.0 µM, stronger effect = higher value
Summary of the method: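 Test agents were screened against the mec2-1 yeast strain, with defined DNA repair or cell cycle alteration. Growth was scored as inhibition against vehicle-only controls.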

[3] = NCI Yeast Anticancer Drug Screen. Data for the sgs1 mgt1 strain (AID 161);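 note: 0% = growth of cultures given vehicle only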; details: S. cerevisiae sgs1 mgt1 strain, at 50.0 µM, stronger effect = higher value
Summary of the method: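 Inhibition of yeast growth, normalised to vehicle-treated controls, is reported for a strain bearing genetic alterations in DNA damage repair.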

[4] = NCI Yeast Anticancer Drug Screen. Data for the cln2 rad14 strain (AID 165);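 note: 0% = growth equal to vehicle treated cultures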; details: S. cerevisiae cln2 rad14 strain, at 50.0 µM, stronger effect = higher value
Summary of the method: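 Growth of compound-exposed yeast (cln2 rad14 genotype) measured and expressed as inhibition relative to vehicle.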

[5] = NCI Yeast Anticancer Drug Screen. Data for the bub3 strain (AID 167); details: S. cerevisiae bub3 mutant strain, at 50.0 µM, stronger effect = higher value
Summary of the method: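 Growth of a checkpoint-deficient yeast mutant is measured after compound exposure. Values represent inhibition relative to vehicle.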

[6] = NCI Yeast Anticancer Drug Screen. Data for the mlh1 rad18 strain (AID 175); details: S. cerevisiae mlh1 rad18 strain growth inhibition; at 50.0 µM; stronger effect = higher value
Summary of the method: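 In this whole-cell yeast screen, a strain with altered DNA damage repair is challenged with compound, and its growth is measured against matched vehicle-treated controls.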

Measured: growth inhibition

C=CCc1ccc(C)c(C)c1O
inactive: [1] 24.4% | [2] 3.55% | [3] 21.8% | [4] 19.1% | [5] 5.55% | [6] 12.8%

COc1ccc(NC(=O)NCc2cccc(Cl)c2)cc1
inactive: [1] 2.6% | [2] 35.4% | [3] 32% | [4] -8.4% | [5] -9.15% | [6] 44.1%

CCOC(=O)C(N)CSSCC(N)C(=O)OCC (stereo unspecified)
inactive: [1] 5.55% | [2] -3.35% | [3] -4.4% | [4] -11.6% | [5] 8.95% | [6] -4.85%

C/C=C(/C)C(=O)O[C@H]1CC[N+]2([O-])CC=C(COC(=O)[C@@](O)([C@H](C)OC)C(C)(C)O)[C@H]12 (stereo partly specified)
inactive: [1] -13.1% | [2] -5.1% | [3] -3.45% | [4] 7.5% | [5] 6.75% | [6] 12.5%

C=CCC(CNC(C)=O)(C1=CCCCC1)c1ccccc1 (stereo unspecified)
inactive: [1] 1.95% | [2] 13% | [3] 13.1% | [4] 19.8% | [5] 17.1% | [6] 12.7%

c1ccc(N2C3Sc4ncccc4C2Sc2ncccc23)cc1
inactive: [1] -20.4% | [2] 2.8% | [3] 16.6% | [4] 6.1% | [5] -1.05% | [6] 7.85%

CC1CCC2(CC1)OC(C)C(C)O2 (stereo unspecified)
inactive: [1] 20.1% | [2] -2.4% | [3] 4.9% | [4] -34.6% | [5] 28.8% | [6] 10.7%

COc1cccc(/C(C#N)=N/NC(=O)c2nc[nH]c2C)c1
inactive: [1] 9.5% | [2] 8.9% | [3] 19.8% | [4] 10.9% | [5] 13.1% | [6] 8.95%

O=C1C(Cl)N(c2ccccc2[N+](=O)[O-])C1c1c[nH]c2ccccc12 (stereo unspecified)
inactive: [1] -13.6% | [2] -22.6% | [3] 3.65% | [4] -19.9% | [5] -26.2% | [6] -31.7%

O=C(Nc1nc2ccccc2n1Cc1ccc(Cl)cc1)C(=O)NC12CC3CC(CC(C3)C1)C2
inactive: [1] -9% | [2] -24.5% | [3] 1% | [4] -0.6% | [5] 6.8% | [6] -8.6%

NC(=O)[C@H]1CC2CCC1C2 (stereo partly specified)
inactive: [1] 6.75% | [2] -1.75% | [3] 3.4% | [4] 5% | [5] 11.3% | [6] 6%

C[P+](Cc1ccc([N+](=O)[O-])cc1)(c1ccccc1)c1ccccc1
inactive: [1] -2.85% | [2] -19.1% | [3] -3.15% | [4] -1.7% | [5] -9.8% | [6] -7.15%

COc1ccc(N2C(=O)C(=O)C3(CCCCC3)C2=O)c2ccccc12
inactive: [1] -6.15% | [2] -25.7% | [3] -16% | [4] 10.8% | [5] 1.05% | [6] 0.3%

CCOC(OCC)C(Cl)(Cl)CCl
inactive: [1] 6.25% | [2] 4.45% | [3] -3.8% | [4] -25.4% | [5] -0.6% | [6] -6.35%

O=C(CCCc1ccccn1)c1ccccc1
inactive: [1] 1.8% | [2] 3.85% | [3] 2.5% | [4] 5.35% | [5] -31.6% | [6] -1.45%

CCCCSc1nc(NCC)nc(NCC)n1
inactive: [1] 63.6% | [2] 38.9% | [3] 67% | [4] 27.1% | [5] 40.5% | [6] 41.9%

CN(C)CCCc1cccc2[nH]c3c(c12)CN(C)CC3
inactive: [1] 22% | [2] -5% | [3] 23.6% | [4] 7.85% | [5] 7.45% | [6] -26%

CN(C)CC1CCCCC1O (stereo unspecified)
inactive: [1] -4.75% | [2] -5.85% | [3] -5.3% | [4] 25.1% | [5] 1.95% | [6] -7.35%

CSc1nc(NC2OCC(OC(C)=O)C(OC(C)=O)C2OC(C)=O)c(N=CC=Nc2c(NC3OCC(OC(C)=O)C(OC(C)=O)C3OC(C)=O)nc(SC)n(C)c2=O)c(=O)n1C (stereo unspecified)
inactive: [1] -4.3% | [2] -4.85% | [3] -19.8% | [4] -16.3% | [5] 7.95% | [6] 12.4%

O=[N+]([O-])c1ccc(-c2cn(-c3ccc(Cl)cc3)cn2)cc1
inactive: [1] 2.75% | [2] -4.15% | [3] 7.5% | [4] 3.35% | [5] -1.85% | [6] -5.7%

OC1c2ccccc2CC12Cc1ccccc1C2 (stereo unspecified)
inactive: [1] 36.1% | [2] 38.5% | [3] 37.3% | [4] 23.5% | [5] 26.6% | [6] 13.8%

CCO[Si](CCCN)(OCC)OCC
inactive: [1] -37.5% | [2] -58.2% | [3] -36.2% | [4] 0.95% | [5] -22.1% | [6] -33.8%

CC(=O)NNc1nc(C)c(C(/C=C/c2ccc(Cl)cc2)=N\NS(=O)(=O)c2ccc(C)cc2)s1
inactive: [1] 26.1% | [2] 2.9% | [3] 19.6% | [4] 23.2% | [5] 23.6% | [6] 9.45%

O=C(O)CCSCc1ccc(I)cc1
inactive: [1] 35.1% | [2] 35.5% | [3] 54% | [4] 34.2% | [5] 47.6% | [6] 37.3%

CC(=O)/C(N=Nc1ccccc1SCCC#N)=C(\C)O
inactive: [1] 12.2% | [2] -2.55% | [3] -8.1% | [4] -28.6% | [5] 9.15% | [6] 1.5%

Cc1ccc2nc(C)cc(NC(=O)c3ccccc3)c2c1
inactive: [1] 13.6% | [2] 8.45% | [3] 8.55% | [4] -18.1% | [5] -5.3% | [6] 24.2%

O=C(O)c1c[nH]c(=O)[nH]c1=O
inactive: [1] 1.25% | [2] -5.4% | [3] 1.25% | [4] -5.55% | [5] 0.65% | [6] -7.5%

COc1ccc2c(c1)CC1=C2CCC2(C)C(=O)CC=C12 (stereo unspecified)
inactive: [1] 11.7% | [2] -8.35% | [3] -7.65% | [4] 11.8% | [5] 4.5% | [6] 4.85%

CN1C(=O)C2CC(=O)N(Cc3ccccc3)C(=O)C2C1=O (stereo unspecified)
inactive: [1] 0.5% | [2] -16.1% | [3] -1.05% | [4] 9.3% | [5] -5.4% | [6] -1.35%

O=P(c1ccccc1)(c1ccccc1)c1ccccc1OCCOCCOc1ccccc1P(=O)(c1ccccc1)c1ccccc1
inactive: [1] -7.2% | [2] -3.75% | [3] 5.9% | [4] -16.8% | [5] 0.35% | [6] 13.9%

NC(=O)CNc1ccc(CC2CCOC2=O)cc1 (stereo unspecified)
inactive: [1] -7.45% | [2] -18.9% | [3] -5.9% | [4] 0.95% | [5] 0.6% | [6] -5.7%

CSc1n[nH]c(SC)n1
inactive: [1] -4.3% | [2] -15.2% | [3] -4.15% | [4] 4.65% | [5] -11.2% | [6] -5.9%

O=[N+]([O-])CC1(O)CCCCC1
inactive: [1] 25.6% | [2] 9.05% | [3] 11.2% | [4] 7.95% | [5] -0.65% | [6] 0.9%

CCCCCCN(CCCCCC)CC(O)c1c(Cl)ccc2ccccc12 (stereo unspecified)
active: [1] 99.1% | [2] 96.5% | [3] 99.3% | [4] 98.6% | [5] 96.4% | [6] 98.5%

O=C1CCC(N2C(=O)C3C4CCC(CC4)C3C2=O)C(=O)N1 (stereo unspecified)
inactive: [1] 2.75% | [2] -12.9% | [3] -14.9% | [4] -1.65% | [5] -2.65% | [6] -16.2%

NC(=O)Nc1ccccc1
inactive: [1] 11.4% | [2] -8.6% | [3] -7.55% | [4] -34.5% | [5] -5.2% | [6] 14.2%

C=CCC(C#N)C1=CCCCC1 (stereo unspecified)
inactive: [1] -6.85% | [2] -26.6% | [3] -12.4% | [4] -4.3% | [5] -23.6% | [6] -5.75%

COC(=O)c1ccccc1-c1ccccc1C(=O)OC
inactive: [1] 7.75% | [2] 18.1% | [3] 10.8% | [4] 25.8% | [5] 15.4% | [6] 13.7%

O=C(CCC(=O)OCC1CCCO1)OCC1CCCO1 (stereo unspecified)
inactive: [1] 1.15% | [2] 2.45% | [3] 4.7% | [4] 4.9% | [5] 5.75% | [6] -2.8%

CCO[C@H]1OC(=O)[C@@H]2C(c3ccc(F)cc3)=NO[C@H]12
inactive: [1] -27.1% | [2] -44.4% | [3] 0.35% | [4] 2.7% | [5] 8.95% | [6] -9.3%

CS/C(=N/S(=O)(=O)c1ccccc1)NNC(=S)Nc1ccc(C(C)C)cc1
inactive: [1] 14% | [2] -12.6% | [3] 27.2% | [4] 22.6% | [5] 28.3% | [6] 25.9%
